The list is not random: actives were taken first. Their share in the collection is about 2.1%.
HNF4A DNA FP – change in binding of human HNF4 alpha to DNA; P41235; HNF4a-FITC DNA binding, fluorescence polarization, 1 h; activity change, % at 10 µM; 360,000 compounds, 0.3% hits; in the data active = activity change above about 30%, passing the limit was not always enough
Target sequence (P41235 whole entry, looked up): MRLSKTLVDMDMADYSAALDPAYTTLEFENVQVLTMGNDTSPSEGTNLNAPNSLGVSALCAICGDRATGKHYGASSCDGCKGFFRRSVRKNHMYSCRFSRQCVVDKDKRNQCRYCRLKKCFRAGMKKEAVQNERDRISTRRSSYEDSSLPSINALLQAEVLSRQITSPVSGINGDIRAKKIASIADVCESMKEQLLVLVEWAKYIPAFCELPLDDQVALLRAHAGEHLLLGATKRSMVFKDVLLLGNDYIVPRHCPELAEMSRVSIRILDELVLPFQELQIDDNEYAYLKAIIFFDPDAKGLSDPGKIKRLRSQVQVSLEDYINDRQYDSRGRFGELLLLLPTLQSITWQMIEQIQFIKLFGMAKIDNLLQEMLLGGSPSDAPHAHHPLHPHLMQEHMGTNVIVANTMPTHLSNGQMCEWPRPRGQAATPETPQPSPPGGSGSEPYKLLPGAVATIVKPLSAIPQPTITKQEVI
Myeloid diff MLP – promotes myeloid progenitor differentiation; AID 624256; calls only at 10 µM; ER-HoxA9 myeloid progenitors, lysozyme-GFP differentiation, flow cytometry; 360,000 compounds, 1% hits;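 active = normalized GFP-positive differentiation at or above the plate's own cutoff, the solvent-only control mean plus 3 SD; inconclusive = no clear call, values can overlap the other calls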;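 also: cells exposed to compound for four days before flow analysis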
TPT1 inhibitor – inhibitors of Candida albicans tRNA 2'-phosphotransferase TPT1. inhibition, % at 5 µM. AID 1962. 300,000 compounds, 0.81% hits. recombinant caTPT1, FP RNA substrate dephosphorylation;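 active = inhibition above the mean of all tested compounds plus 3 SD, set per screening campaign, cut at about 24% in these data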;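 also: plate controls were DMSO alone for no effect and ferristatin control at 100 nM for full effect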
Rpn11 block – inhibitors of human proteasome Rpn11 | inhibition, % at 20 µM | O00487 | 360,000 compounds, 0.59% hits | human 26S proteasome, Ub4-pepOG fluorescence polarization; 20S core pre-blocked with epoxomicin;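 active = inhibition at 20 µM, scaled to each plate's controls, above about 33%, limit read from the data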
Numbers without * were called inactive; i = inactive; ? = inconclusive; · = not tested or not shown; + = active, no number; ! = not active in a repeat.

SMILES	HNF4A DNA FP	Myeloid diff MLP	TPT1 inhibitor	Rpn11 block
CN1c2cccc3cccc(c23)N(C)C1(C)C	3.6	?	2.2	1.7
CCO[C@@H]1OC(C(=O)N2CCCCCCC2)=C[C@H](C2CCCCC2)[C@H]1CCCO	1.2	i	-3.4	-2.1
CCOC(=O)Cc1nn2c(=O)cc(C)nc2s1	3.1	+	3.0	5.7
CC(=O)Nc1sc2c(c1-c1nc3ccccc3s1)CN(C(C)C)CC2	-4.1	?	·	·
NC(CCC(=O)NC(CS)C(=O)NCC(=O)O)C(=O)O (configuration not stated)	0.3	+	·	0.9
COc1ccc(C(=O)Nc2ccccc2C(=O)N/N=C/c2ccccn2)cc1OC	-0.1	+	-4.2	12.9
c1ccc2c(c1)ncc1cccn12	-6.3	i	0.9	3.6
Cc1ccc(-c2c[n+]3c(n2-c2ccccc2)CCC3)cc1	-3.2	?	1.9	-0.9
CCN(C(=O)COC(=O)C1CC1C)c1c(N)n(Cc2ccccc2)c(=O)[nH]c1=O (configuration not stated)	-0.3	i	·	3.5
CCOC(=O)c1ccccc1NS(=O)(=O)c1ccc(OCC)cc1	3.0	+	-3.4	1.8
CC(C)Cn1c(N)c(C(=O)COC(=O)c2ccccc2C(=O)c2ccccc2)c(=O)n(C)c1=O	0.3	i	·	0.2
COc1ccc(/C=C/C(=O)c2cc(Br)ccc2O)cc1OC	-2.1	i	-4.3	0.3
Cc1nc2c(cnn2-c2ccccc2Cl)c(=O)n1-c1ccc(N2CCC(C)CC2)cc1	2.6	+	0.3	0.5
C[C@H](CO)N1C[C@H](C)[C@@H](CN(C)C(=O)Nc2ccc(F)cc2)Oc2ccc(NS(C)(=O)=O)cc2C1=O	6.1	+	·	1.8
CSCCC(NC(=O)c1ccco1)C(=O)N1CCN(C(c2ccccc2)c2ccccc2)CC1 (configuration not stated)	-0.6	i	·	1.7
COc1ccc(/C=N/NC(=O)c2ccc(N(C)S(=O)(=O)c3ccccc3)cc2)cc1	1.1	i	-2.4	-0.2
Cc1cc(C)n(CC(C)NCc2cn[nH]c2-c2ccc(C)c(C)c2)n1 (configuration not stated)	6.6	+	-3.6	1.7
CC1Cc2ccccc2N1S(=O)(=O)c1cccs1 (configuration not stated)	114.7*	i	4.1	·
Cc1ccc(S(=O)(=O)Nc2ccc3c(c2)C(=O)N([C@H](C)CO)C[C@H](C)[C@@H](CN(C)C(=O)Nc2ccc(C(F)(F)F)cc2)O3)cc1	0.5	+	·	4.3
C#CCOCCOCCOCCNc1nc(N2CCN(C(=O)CCCCCCCCCCNC(=O)[C@H](CO)n3cc(CCCSC)nn3)CC2)nc(N2CCN(C(=O)CCCCCCCCCCNC(=O)[C@H](CCCN=C(N)N)n3cc(C[C@@H](C)CC)nn3)CC2)n1	278.6	i	-2.6	108.1*
COc1cccc(OCc2cc(C(=O)N(C)C3CCOCC3)no2)c1	1.0	+	-3.7	5.6
C=CCOc1cccc(CNc2cccc(C(=O)O)c2)c1	-0.3	i	0.7	-13.2
O=C(Nc1ccc2nc(-c3cccs3)[nH]c2c1)c1ccco1	0.9	+	3.8	-8.0
CCOC(=O)C1CCCN(S(=O)(=O)c2ccc3c(c2)N(C)C(=O)CC(=O)N3C)C1 (configuration not stated)	-1.6	+	-2.0	-2.0
Nc1nc2ccc(Cl)cc2cc1C(=O)NCCCN1CCOCC1	-4.2	i	·	·
SMILES	HNF4A DNA FP	Myeloid diff MLP	TPT1 inhibitor	Rpn11 block
Cc1nc(N2N=C(c3ccc(Cl)cc3)CC2c2ccco2)sc1C(=O)N(C)C (configuration not stated)	-0.6	+	-1.6	15.9
COc1cccc(OCc2cc(C(=O)N3CCC(c4ccncc4)CC3)no2)c1	3.2	+	-1.4	2.0
Cc1ccc(OCC(=O)N/N=C\c2ccc(C)o2)c([N+](=O)[O-])c1	33.0	+	·	31.7
C[C@]12CC[C@H]3C(=CCc4cc(O)ccc43)[C@@H]1CCC2=O	-0.4	+	-2.6	1.8
CCNC(=O)c1cc2c(=O)n3cccc(C)c3nc2n(Cc2ccc(C)cc2)c1=N	4.6	i	2.5	-1.2
Cn1cc(-c2ccccc2C(N)=O)c(=O)c2cc(Cl)ccc21	-6.2	i	1.9	2.5
CCOc1ccc(/C=C2/C(=O)N(c3ccc(OC)cc3)C(=S)N2CC(=O)OC)cc1OCC	46.8*	i	20.1	·
Cc1ccccc1-c1nnc(SCC(=O)Nc2ccc3c(c2)OCCO3)n1N	4.3	+	0.4	-0.2
CC(Oc1ccccc1)C(=O)N=C1SC2CS(=O)(=O)CC2N1c1ccccc1 (configuration not stated)	-4.8	i	-1.6	4.4
CCOC(=O)c1c(NC(=O)CC)sc2c1CCN(Cc1ccccc1)C2	5.8	i	2.7	-1.9
COc1ccccc1C(=O)Nc1nnc(SCC(=O)NC2CCCC2)s1	3.5	i	-3.1	-8.9
O=C(NC1CCCC1)c1ccc(CNc2c(N3CCOCC3)c(=O)c2=O)cc1	1.5	i	-2.6	-5.3
Cc1ccc(C)c(S(=O)(=O)N2CCCC2CNC(=O)C(=O)NCC2CCCO2)c1 (configuration not stated)	33.9*	i	-2.3	-12.5
Cc1cc(C)cc(OCc2ccc(C(=O)NN)o2)c1	-1.6	+	-3.1	-3.9
COc1ccccc1CNc1nc(NC(C)C)nc2cc(-c3ccccc3)sc12	-0.3	+	·	3.8
Cc1nn(Cc2ccc(Cl)cc2Cl)c(C)c1NC(=O)CCl	3.6	i	-2.2	-1.8
O=C1CCSc2c1ccc1ccccc21	-0.2	+	·	8.5
CC(=O)c1c[nH]c(C(=O)NCc2ccccc2Cl)c1	2.5	i	-0.8	-7.2
CCCCCNC(=O)C(c1cccc2ccccc12)n1c(=O)c(-c2ccco2)nc2ccccc21 (configuration not stated)	39.7*	i	·	·
Cc1ccccc1C(=O)NC1CCN(C(=O)N(c2ccccc2)c2ccccc2)CC1	1.4	i	-4.6	-8.6
CCOC(=O)C1CCCN(C(=O)c2ccc(F)c(Cl)c2)CC1 (configuration not stated)	2.6	?	·	2.5
N#C/C(=C(/O)COc1ccccc1)c1nc2ccccc2s1	-4.2	i	-7.7	-4.9
Cc1noc(/C=C/c2ccco2)c1S(=O)(=O)N1CCC(C(=O)N2c3ccccc3CC2C)CC1 (configuration not stated)	44.4*	i	7.3	36.5
CCCN1CCN(c2ncnc3c2nnn3Cc2ccccc2)CC1	2.3	+	-3.1	7.3
COc1ccc(OC)c(N/C(C)=C/C(=O)c2ccc(Br)cc2)c1	-1.4	·	1.0	1.0
SMILES	HNF4A DNA FP	Myeloid diff MLP	TPT1 inhibitor	Rpn11 block
Nc1cc2nc3ccccc3oc-2cc1=O	3.9	i	23.8	54.3*
Cc1cccn2c(=O)c3cc(C(=O)NC(C)C)c(=N)n(Cc4ccncc4)c3nc12	51.6*	i	-3.8	-0.5
Cc1cccn2c(=O)c3cc(S(=O)(=O)c4ccccc4)c(=N)n(Cc4ccco4)c3nc12	-3.3	i	6.1	6.0
COc1cc(OC)c(OC)cc1/C=C1/C(=O)N=C(N)N1C	2.5	i	1.0	15.6
CN(C(=O)COC(=O)C1CCN(S(=O)(=O)c2cccs2)CC1)c1ccccc1	-0.6	i	-1.1	-0.4
O=C([C@H](Cc1ccccc1)NS(=O)(=O)c1ccc(Cl)cc1)N1CC[C@@]2(O)CCCC[C@H]2C1	-2.6	i	-5.9	-9.0

Compound activity deposited in PubChem BioAssay by several laboratories.
